Results: paper PMC9838217, “Structure of SALL4 zinc finger domain reveals link between AT-rich DNA binding and Okihiro syndrome”
Where a chain is given by its changes, count along the chain named.

Key:
Experiment in all cases: HT-SELEX; high values mean tight binding
Settings in all cases: protein: recombinant; vector His6-GST; dsDNA, one strand shown
SALL4 ZFC4 WT (HT-SELEX) = target: T1, SALL4 ZFC4 WT (HT-SELEX) (Mus musculus, UniProt Q8BX22 870-940)
T1 sequence: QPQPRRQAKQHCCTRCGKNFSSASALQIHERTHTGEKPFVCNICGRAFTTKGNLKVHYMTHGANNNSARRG
In short: (§1)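 In triplicate selections of up to 6 cycles, purified recombinant mouse SALL4 zinc finger cluster 4 (residues 870–940, 1 µg) was incubated 10 min at room temperature with library DNA (1.5 µg, then 200 ng) in 100 µl of 10 mM Tris–HCl pH 7.5, 50 mM NaCl, poly(dI-dC) and DTT, and complexes were captured on Ni2+ beads, washed and PCR-amplified. Sequencing was done on MiSeq with scanning for 6-mers. The binding signal is each canonical k-mer's read fraction, reported as fold change against the initial random library.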

[1] = target: T2, SALL4 ZFC4 R900W (HT-SELEX) (Mus musculus, UniProt Q8BX22 870-940, R900W)
T2 sequence: T1 sequence with R31W
In short: as §1

[2] = target: T3, SALL4 ZFC4 G921D (HT-SELEX) (Mus musculus, UniProt Q8BX22 870-940, G921D)
T3 sequence: T1 sequence with G52D
In short: as §1

Row | Sequence | binding signal (SALL4 ZFC4 WT (HT-SELEX)) | binding signal [1] | binding signal [2]
1 | TCTGCA | 0.609 ± 0.0257 fold-change vs cycle 0 | 0.678 ± 0.019 fold-change vs cycle 0 | 0.747 ± 0.0393 fold-change vs cycle 0
2 | GCTTCC | 0.35 ± 0.00821 fold-change vs cycle 0 | 0.454 ± 0.0368 fold-change vs cycle 0 | 0.567 ± 0.0502 fold-change vs cycle 0
3 | GACTAC | 0.777 ± 0.0619 fold-change vs cycle 0 | 0.891 ± 0.0393 fold-change vs cycle 0 | 0.967 ± 0.0652 fold-change vs cycle 0
4 | CGTAAC | 0.768 ± 0.0406 fold-change vs cycle 0 | 0.887 ± 0.0447 fold-change vs cycle 0 | 0.922 ± 0.0472 fold-change vs cycle 0
5 | CACGAC | 0.303 ± 0.0099 fold-change vs cycle 0 | 0.381 ± 0.0158 fold-change vs cycle 0 | 0.501 ± 0.0536 fold-change vs cycle 0
6 | ACCAGT | 0.8 ± 0.0267 fold-change vs cycle 0 | 0.969 ± 0.0358 fold-change vs cycle 0 | 0.994 ± 0.0294 fold-change vs cycle 0
7 | GGTCAA | 0.661 ± 0.0198 fold-change vs cycle 0 | 0.78 ± 0.0273 fold-change vs cycle 0 | 0.867 ± 0.0299 fold-change vs cycle 0
8 | CATCTA | 1.33 ± 0.0229 fold-change vs cycle 0 | 1.41 ± 0.0368 fold-change vs cycle 0 | 1.38 ± 0.068 fold-change vs cycle 0
9 | TACTCA | 1.43 ± 0.0381 fold-change vs cycle 0 | 1.5 ± 0.0664 fold-change vs cycle 0 | 1.42 ± 0.0998 fold-change vs cycle 0
10 | AATGAG | 1.36 ± 0.0386 fold-change vs cycle 0 | 1.5 ± 0.047 fold-change vs cycle 0 | 1.41 ± 0.0472 fold-change vs cycle 0
11 | AGTTGC | 0.578 ± 0.0388 fold-change vs cycle 0 | 0.664 ± 0.014 fold-change vs cycle 0 | 0.77 ± 0.0363 fold-change vs cycle 0
12 | TCTACA | 1.24 ± 0.0179 fold-change vs cycle 0 | 1.33 ± 0.0358 fold-change vs cycle 0 | 1.29 ± 0.0644 fold-change vs cycle 0
13 | ACGTCA | 0.686 ± 0.00954 fold-change vs cycle 0 | 0.776 ± 0.0221 fold-change vs cycle 0 | 0.847 ± 0.0153 fold-change vs cycle 0
14 | AGATTA | 2.21 ± 0.147 fold-change vs cycle 0 | 2.14 ± 0.14 fold-change vs cycle 0 | 1.86 ± 0.198 fold-change vs cycle 0
15 | GAGATC | 0.836 ± 0.059 fold-change vs cycle 0 | 0.953 ± 0.0609 fold-change vs cycle 0 | 1.06 ± 0.0528 fold-change vs cycle 0
16 | GGCTTA | 0.5567 ± 0.00529 fold-change vs cycle 0 | 0.656 ± 0.0181 fold-change vs cycle 0 | 0.763 ± 0.0358 fold-change vs cycle 0
17 | GATTTA | 1.94 ± 0.0986 fold-change vs cycle 0 | 1.84 ± 0.0979 fold-change vs cycle 0 | 1.71 ± 0.128 fold-change vs cycle 0
18 | GCCTAA | 0.547 ± 0.0354 fold-change vs cycle 0 | 0.643 ± 0.0255 fold-change vs cycle 0 | 0.746 ± 0.0372 fold-change vs cycle 0
19 | GGCTAA | 0.523 ± 0.0366 fold-change vs cycle 0 | 0.619 ± 0.0212 fold-change vs cycle 0 | 0.728 ± 0.0327 fold-change vs cycle 0
20 | CACATG | 0.752 ± 0.0217 fold-change vs cycle 0 | 0.8671 ± 0.00649 fold-change vs cycle 0 | 0.925 ± 0.0436 fold-change vs cycle 0

Row | Sequence | binding signal (SALL4 ZFC4 WT (HT-SELEX)) | binding signal [1] | binding signal [2]
21 | AACGAG | 0.782 ± 0.0393 fold-change vs cycle 0 | 0.894 ± 0.0693 fold-change vs cycle 0 | 0.934 ± 0.0683 fold-change vs cycle 0
22 | CCTTCA | 0.899 ± 0.0192 fold-change vs cycle 0 | 1.05 ± 0.0389 fold-change vs cycle 0 | 1.06 ± 0.0107 fold-change vs cycle 0
23 | ACTCGG | 0.394 ± 0.0337 fold-change vs cycle 0 | 0.467 ± 0.0183 fold-change vs cycle 0 | 0.588 ± 0.0373 fold-change vs cycle 0
24 | TAGTCA | 1.26 ± 0.0279 fold-change vs cycle 0 | 1.4 ± 0.0422 fold-change vs cycle 0 | 1.34 ± 0.0704 fold-change vs cycle 0
25 | ACTGTC | 0.75 ± 0.0397 fold-change vs cycle 0 | 0.857 ± 0.0177 fold-change vs cycle 0 | 0.901 ± 0.0149 fold-change vs cycle 0
26 | CCATGC | 0.345 ± 0.0259 fold-change vs cycle 0 | 0.399 ± 0.0174 fold-change vs cycle 0 | 0.514 ± 0.0663 fold-change vs cycle 0
27 | AATGAT | 2.25 ± 0.203 fold-change vs cycle 0 | 2.15 ± 0.135 fold-change vs cycle 0 | 1.94 ± 0.238 fold-change vs cycle 0
28 | TCAAGA | 1.32 ± 0.0482 fold-change vs cycle 0 | 1.49 ± 0.0445 fold-change vs cycle 0 | 1.4 ± 0.0701 fold-change vs cycle 0
29 | CATTTC | 1.25 ± 0.0444 fold-change vs cycle 0 | 1.26 ± 0.0656 fold-change vs cycle 0 | 1.23 ± 0.0622 fold-change vs cycle 0
30 | AGAAGG | 0.864 ± 0.0399 fold-change vs cycle 0 | 1.05 ± 0.055 fold-change vs cycle 0 | 0.997 ± 0.0501 fold-change vs cycle 0
31 | ATAGCC | 0.53 ± 0.0341 fold-change vs cycle 0 | 0.6236 ± 0.00564 fold-change vs cycle 0 | 0.747 ± 0.062 fold-change vs cycle 0
32 | AGGAGA | 0.932 ± 0.027 fold-change vs cycle 0 | 1.09 ± 0.059 fold-change vs cycle 0 | 1.06 ± 0.044 fold-change vs cycle 0
33 | AAACGC | 0.392 ± 0.00979 fold-change vs cycle 0 | 0.449 ± 0.0166 fold-change vs cycle 0 | 0.58 ± 0.0501 fold-change vs cycle 0
34 | ACCTAG | 0.875 ± 0.0697 fold-change vs cycle 0 | 0.986 ± 0.0422 fold-change vs cycle 0 | 1.04 ± 0.0407 fold-change vs cycle 0
35 | ATCATG | 1.38 ± 0.03 fold-change vs cycle 0 | 1.48 ± 0.0158 fold-change vs cycle 0 | 1.4 ± 0.0239 fold-change vs cycle 0
36 | GACAAA | 0.966 ± 0.023 fold-change vs cycle 0 | 1.08 ± 0.0338 fold-change vs cycle 0 | 1.1 ± 0.0293 fold-change vs cycle 0
37 | AATGTG | 1.15 ± 0.0171 fold-change vs cycle 0 | 1.23 ± 0.0476 fold-change vs cycle 0 | 1.25 ± 0.0281 fold-change vs cycle 0
38 | ATTAAT | 6.27 ± 0.662 fold-change vs cycle 0 | 2.77 ± 0.256 fold-change vs cycle 0 | 2.34 ± 0.327 fold-change vs cycle 0
39 | GGAAAA | 1.11 ± 0.0508 fold-change vs cycle 0 | 1.13 ± 0.0572 fold-change vs cycle 0 | 1.12 ± 0.0269 fold-change vs cycle 0
40 | ACCTCC | 0.552 ± 0.031 fold-change vs cycle 0 | 0.625 ± 0.0479 fold-change vs cycle 0 | 0.721 ± 0.0399 fold-change vs cycle 0

Row | Sequence | binding signal (SALL4 ZFC4 WT (HT-SELEX)) | binding signal [1] | binding signal [2]
41 | ACATGA | 1.38 ± 0.0574 fold-change vs cycle 0 | 1.49 ± 0.0283 fold-change vs cycle 0 | 1.4 ± 0.088 fold-change vs cycle 0
42 | CACACA | 0.666 ± 0.03 fold-change vs cycle 0 | 0.777 ± 0.0199 fold-change vs cycle 0 | 0.826 ± 0.0389 fold-change vs cycle 0
43 | ACAGTA | 1.35 ± 0.0516 fold-change vs cycle 0 | 1.47 ± 0.111 fold-change vs cycle 0 | 1.37 ± 0.127 fold-change vs cycle 0
44 | AGACCG | 0.32 ± 0.0198 fold-change vs cycle 0 | 0.393 ± 0.0317 fold-change vs cycle 0 | 0.525 ± 0.0509 fold-change vs cycle 0
45 | GAATCA | 1.35 ± 0.0589 fold-change vs cycle 0 | 1.45 ± 0.0456 fold-change vs cycle 0 | 1.38 ± 0.0555 fold-change vs cycle 0
46 | GCATAC | 0.665 ± 0.00696 fold-change vs cycle 0 | 0.738 ± 0.0335 fold-change vs cycle 0 | 0.819 ± 0.0421 fold-change vs cycle 0
47 | CAGAGG | 0.463 ± 0.0456 fold-change vs cycle 0 | 0.548 ± 0.0393 fold-change vs cycle 0 | 0.65 ± 0.0673 fold-change vs cycle 0
48 | ACAAGA | 1.29 ± 0.0493 fold-change vs cycle 0 | 1.52 ± 0.0767 fold-change vs cycle 0 | 1.39 ± 0.105 fold-change vs cycle 0
49 | ATACTC | 1.45 ± 0.0421 fold-change vs cycle 0 | 1.5 ± 0.0712 fold-change vs cycle 0 | 1.44 ± 0.097 fold-change vs cycle 0
50 | AACGTG | 0.697 ± 0.0529 fold-change vs cycle 0 | 0.827 ± 0.0416 fold-change vs cycle 0 | 0.87 ± 0.0436 fold-change vs cycle 0
51 | AACCTA | 1.37 ± 0.0609 fold-change vs cycle 0 | 1.47 ± 0.0701 fold-change vs cycle 0 | 1.4 ± 0.0994 fold-change vs cycle 0
52 | CTATCA | 1.36 ± 0.0524 fold-change vs cycle 0 | 1.47 ± 0.0491 fold-change vs cycle 0 | 1.41 ± 0.0867 fold-change vs cycle 0
53 | CAAACC | 0.669 ± 0.0487 fold-change vs cycle 0 | 0.765 ± 0.014 fold-change vs cycle 0 | 0.864 ± 0.0462 fold-change vs cycle 0
54 | CAGTAG | 0.806 ± 0.0679 fold-change vs cycle 0 | 0.908 ± 0.0926 fold-change vs cycle 0 | 0.954 ± 0.0684 fold-change vs cycle 0
55 | CATCCA | 0.851 ± 0.0432 fold-change vs cycle 0 | 0.934 ± 0.0343 fold-change vs cycle 0 | 0.974 ± 0.0408 fold-change vs cycle 0
56 | ACGTGA | 0.774 ± 0.0226 fold-change vs cycle 0 | 0.876 ± 0.021 fold-change vs cycle 0 | 0.931 ± 0.0233 fold-change vs cycle 0
57 | ACAGCA | 0.623 ± 0.0211 fold-change vs cycle 0 | 0.694 ± 0.0191 fold-change vs cycle 0 | 0.793 ± 0.0143 fold-change vs cycle 0
58 | ACGTAG | 0.7133 ± 0.00555 fold-change vs cycle 0 | 0.792 ± 0.0458 fold-change vs cycle 0 | 0.864 ± 0.0314 fold-change vs cycle 0
59 | GGCTAC | 0.316 ± 0.0371 fold-change vs cycle 0 | 0.356 ± 0.0124 fold-change vs cycle 0 | 0.493 ± 0.0659 fold-change vs cycle 0
60 | GAATGC | 0.632 ± 0.0438 fold-change vs cycle 0 | 0.728 ± 0.0366 fold-change vs cycle 0 | 0.816 ± 0.0183 fold-change vs cycle 0
